Growth data for seven compounds are collected here from PubChem BioAssay (NCI).

Compounds without any hit were thinned out: in the full panel of roughly 83,000, 20% have a hit.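 Each cell line was grown in a 96-well plate and treated with one concentration of compound for 48 hours. Values below 10 were considered active.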 Unmarked numbers belong to inactive results. Calls of active or inactive are those of the source.

Some test systems named below: HCT-15 colon; HT29 colon; SNB-75 CNS; SNB-19 CNS; U251 CNS; PC-3 prostate; SK-MEL-5 melanoma; UACC-62 melanoma; LOX IMVI melanoma; SK-MEL-28 melanoma; SK-MEL-2 melanoma; EKVX NSCLC; SN12C renal; UO-31 renal; TK-10 renal; ACHN renal; CAKI-1 renal; A498 renal; CCRF-CEM leukemia; MOLT-4 leukemia.
Common to all, as to experiment: NCI-60 one-dose screen, 48 h (100 = growth as untreated, 0 = no growth, -100 = all killed)
Conditions in all cases: 10 µM

Take `C#CCNC(=O)CCC(=O)OC[C@]12CC[C@@H](C(=C)C)[C@@H]1C1CC[C@@H]3[C@@]4(C)CCCNC(C)(C)[C@@H]4CC[C@@]3(C)[C@]1(C)CC2` (stereo not given in full): the growth in the experiment with HCT-15 colon is -64.9% (active); in the experiment with HT29 colon, -68.1% (active); in the experiment with SNB-75 CNS, 98.8%; in the experiment on SNB-19 CNS, 34%; in the experiment on U251 CNS, -74.2% (active); with PC-3 prostate it was -20.3% (active). The growth was -100% (active) in the experiment on SK-MEL-5 melanoma; -42.8% (active) with UACC-62 melanoma; -100% (active) with LOX IMVI melanoma; -98.5% (active) in the experiment with SK-MEL-28 melanoma; -66.1% (active) in the experiment with SK-MEL-2 melanoma; 2.91% (active) in the experiment on EKVX NSCLC. Moreover, the growth with SN12C renal is 19.2%; in the experiment on UO-31 renal it was 33.5%; in the experiment on TK-10 renal it was 11.6%; in the experiment with ACHN renal it was 26.6%; in the experiment on CAKI-1 renal it was 17.3%; with A498 renal it was 68.5%. For the same compound, the growth with CCRF-CEM leukemia was -13.2% (active); in the experiment on MOLT-4 leukemia, -3.06% (active).

`CCN1CCN(Cc2ccc(C(=O)Nc3cccc(-c4cn(-c5ccc6oc(=O)ccc6c5)nn4)c3)cc2C(F)(F)F)CC1`: the growth with HCT-15 colon is -100% (active); in the experiment with HT29 colon, -100% (active); in the experiment with SNB-75 CNS it was -33.2% (active); in the experiment with SNB-19 CNS, -100% (active); with U251 CNS it was -100% (active); in the experiment with PC-3 prostate, -40.8% (active). Further, the growth in the experiment on SK-MEL-5 melanoma is -100% (active); in the experiment with UACC-62 melanoma, -100% (active); in the experiment on LOX IMVI melanoma, -100% (active); in the experiment with SK-MEL-28 melanoma it was -100% (active); in the experiment with SK-MEL-2 melanoma it was 66.1%; in the experiment with EKVX NSCLC, -100% (active). For the same compound, the growth with SN12C renal was -100% (active); in the experiment on UO-31 renal it was -100% (active); in the experiment on TK-10 renal, -100% (active); in the experiment with ACHN renal, -100% (active); in the experiment with CAKI-1 renal, 8.59% (active); in the experiment on A498 renal, -100% (active). Also, the figures for the growth with CCRF-CEM leukemia and in the experiment on MOLT-4 leukemia were -21% (active) and -29.8% (active), respectively.

For the compound `CCNCCCn1c2c(c3cc(OC)c(OC)cc3c1=O)C(=O)c1cc3c(nc1-2)OCO3`, the growth in the experiment with HCT-15 colon is -83% (active); with HT29 colon, 26.1%; in the experiment with SNB-75 CNS it was 56.5%; in the experiment on SNB-19 CNS it was 24.9%; with U251 CNS, 21.7%; in the experiment on PC-3 prostate, 43.7%. The growth in the experiment on SK-MEL-5 melanoma was 22.5%; in the experiment with UACC-62 melanoma, -15.3% (active); with LOX IMVI melanoma it was -97.9% (active); with SK-MEL-28 melanoma, 71%; in the experiment on SK-MEL-2 melanoma, 125%; with EKVX NSCLC it was 76.6%. Also, the growth is -89.2% (active) with SN12C renal; -97.8% (active) in the experiment with UO-31 renal; 98.3% in the experiment on TK-10 renal; 2.02% (active) with ACHN renal; 7.87% (active) with CAKI-1 renal; 87.1% in the experiment on A498 renal. The growth in the experiment with CCRF-CEM leukemia is 0.158% (active); with MOLT-4 leukemia, -14.2% (active).

For the compound `N#Cc1ccc(-c2nn(-c3ccc(C(=O)O)cc3)cc2CNc2cccc(Br)c2)cc1`, the growth is 35.5% with HCT-15 colon; 50.7% in the experiment on HT29 colon; 101% in the experiment on SNB-75 CNS; 51.7% in the experiment with SNB-19 CNS; 37% with U251 CNS; 40.1% with PC-3 prostate. Also, the growth in the experiment on SK-MEL-5 melanoma was 24.1%; in the experiment with UACC-62 melanoma it was 41.8%; in the experiment with LOX IMVI melanoma it was 13.2%; in the experiment with SK-MEL-28 melanoma, 35.6%; in the experiment with SK-MEL-2 melanoma, 71.7%; in the experiment with EKVX NSCLC it was 65.9%. Moreover, the growth in the experiment on SN12C renal was 59.2%; in the experiment on UO-31 renal it was 60.5%; in the experiment on TK-10 renal, 102%; in the experiment on ACHN renal, 66.8%; in the experiment with CAKI-1 renal it was 73.4%; in the experiment on A498 renal, 94.5%. Further, the values for the growth in the experiment on CCRF-CEM leukemia and with MOLT-4 leukemia were 23.7% and 23.9%, respectively.

With `N#Cc1c(-c2ccc(F)cc2)nc(SCc2ccc([N+](=O)[O-])cc2)nc1N1CCOCC1`, the growth in the experiment with HCT-15 colon is 72.8%; in the experiment on HT29 colon, 86.6%; in the experiment on SNB-75 CNS, 7.62% (active); in the experiment on SNB-19 CNS, 46%; in the experiment on U251 CNS, 55.3%; in the experiment with PC-3 prostate, 59.1%. The growth with SK-MEL-5 melanoma was 61.9%; in the experiment on UACC-62 melanoma, 62.7%; in the experiment with LOX IMVI melanoma it was 84.7%; with SK-MEL-28 melanoma, 82.1%; in the experiment with SK-MEL-2 melanoma, 87.4%; in the experiment with EKVX NSCLC it was 39.3%. Also, the growth in the experiment on SN12C renal was 74.6%; in the experiment with UO-31 renal, 50.9%; in the experiment with TK-10 renal, 84.2%; with ACHN renal, 51%; with CAKI-1 renal, 35.9%; in the experiment with A498 renal, 64.4%. Moreover, the growth with CCRF-CEM leukemia was 77.2%; with MOLT-4 leukemia, 73.7%.

For `O=C(CSc1nnc(-c2ccc3nc(-c4ccccc4)[nH]c3c2)o1)Nc1ccc(Cl)cc1`, the growth in the experiment with HCT-15 colon is 15.7%; with HT29 colon it was 17.4%; in the experiment on SNB-75 CNS, 66.1%; in the experiment on SNB-19 CNS, 63.9%; in the experiment on U251 CNS, 48.9%; in the experiment on PC-3 prostate, 43.3%. For the same compound, the growth in the experiment with SK-MEL-5 melanoma was 15.3%; in the experiment on UACC-62 melanoma it was 34.3%; in the experiment on LOX IMVI melanoma it was -2.86% (active); in the experiment on SK-MEL-28 melanoma, 41.8%; in the experiment on SK-MEL-2 melanoma, 45%; in the experiment with EKVX NSCLC, 48.6%. Also, the growth was 46.1% with SN12C renal; 40.1% in the experiment with UO-31 renal; 55% in the experiment with TK-10 renal; 29.5% with ACHN renal; 30.5% with CAKI-1 renal; 101% in the experiment on A498 renal. For the same compound, the growth was 13.7% with CCRF-CEM leukemia and 7.63% (active) in the experiment on MOLT-4 leukemia.

`Cc1cc(C)cc(Oc2cccc(-c3c(C)nnn3C3CCN(CCN(C)C)CC3)n2)c1`: the growth in the experiment on HCT-15 colon is 7.96% (active); in the experiment on HT29 colon it was 11%; in the experiment with SNB-75 CNS it was 16.7%; with SNB-19 CNS it was 47.7%; in the experiment with U251 CNS it was 36.5%; in the experiment on PC-3 prostate, 37.7%. Moreover, the growth in the experiment on SK-MEL-5 melanoma is -53.4% (active); in the experiment with UACC-62 melanoma, 18.2%; in the experiment on LOX IMVI melanoma, 2.35% (active); in the experiment on SK-MEL-28 melanoma, 19%; in the experiment on SK-MEL-2 melanoma, 38.7%; in the experiment with EKVX NSCLC, 39.7%. Further, the growth was 41.4% in the experiment on SN12C renal; 15.8% in the experiment on UO-31 renal; 21.1% in the experiment on TK-10 renal; 26.2% in the experiment with ACHN renal; 7.83% (active) in the experiment on CAKI-1 renal; 56.4% in the experiment with A498 renal. The growth in the experiment with CCRF-CEM leukemia is 16.7%; in the experiment with MOLT-4 leukemia, 30.8%.
